Laboratory results as given in PubChem BioAssay AID602393 (Broad Institute, 2012).
In all, about 350,000 compounds went through this assay and about 7,000 (2%) were called active. No stated cut-off is given here; in the data, active means activation above about 40%; inconclusive means no clear call, values can overlap the other calls; inactive means below that. The sample as a whole holds a higher share of actives than the screen did.

Experiment: raisers of Bmi1 knock-in reporter signal – mouse ES cells, Bmi1 luciferase knock-in, single point, esBAF inhibitor project, primary screen (AID 602393);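 further: 0% = median of the plate's neutral control wells and 100% = double that signal; a rise in the Bmi1 reporter signal indicates esBAF inhibition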
Settings: 24 h, at 12.5 µM, active compounds read high, 100% = twice the neutral-well signal

| Structure (SMILES) | reporter increase |
| --- | --- |
| C[C@H]1CCCCO[C@H](CN(C)C(=O)Nc2ccccc2)[C@@H](C)CN([C@@H](C)CO)C(=O)c2cc(NC(=O)CCC(F)(F)F)ccc2O1 | -7.05% (inactive) |
| CC(C)c1nc2cc(C(=O)NC(C)c3cnn(C)c3)ccc2o1 (centres undefined) | 3.1% (inactive) |
| O=C(C[C@H]1C=C[C@H](NC(=O)Cc2ccccn2)[C@@H](CO)O1)NCCc1ccccc1 | -5.91% (inactive) |
| Cc1csc(NC(=O)c2ccc(C)s2)n1 | 50.8% (active) |
| COc1ccc(NC(=O)Nc2ccc3c(c2)C(=O)N([C@@H](C)CO)C[C@@H](C)[C@@H](CN(C)C(=O)Nc2ccc(F)cc2)OCCCC[C@@H](C)O3)cc1 | 4.33% (inactive) |
| CN(c1ccc(O)cc1)c1nc(-c2cccnc2)cs1 | 33.5% (inactive) |
| COc1ccc(CNC(=O)COc2ccccc2C(=O)c2cnn(-c3ccccc3)c2)cc1OC | 75.1% (active) |
| C[C@H]1CN([C@@H](C)CO)C(=O)c2cccc(NS(=O)(=O)c3ccc(F)cc3)c2O[C@@H]1CN(C)CC1CC1 | -4.49% (inactive) |
| Cc1ccc(S(=O)(=O)N2C[C@H](O)COC[C@@H]3O[C@H](CC(=O)N[C@H]4CCN(Cc5ccccc5)C4)CC[C@H]32)cc1 | -2.58% (inactive) |
| COCC(=O)N(C)C[C@@H]1Oc2cc(C3=CCCC3)ccc2S(=O)(=O)N([C@@H](C)CO)C[C@H]1C | 0.332% (inactive) |
| Cc1cc(C)cc(NC(=O)NC2CCCCCCC2)c1 | 15.2% (inactive) |
| CO[C@H]1CN(C)C(=O)c2ccc(NC(=O)c3cnccn3)cc2OC[C@@H](C)N(C(C)=O)C[C@H]1C | -1.77% (inactive) |
| O=C(NCCC1=CCCCC1)c1ccc(-n2cncn2)cc1 | 42.2% (active) |
| Cc1ccc(OCC(=O)Nc2ccc(N3CCN(C(=O)c4ccco4)CC3)cc2)c(C)c1 | 0.555% (inactive) |
| CCCN(C)C[C@@H]1Oc2cc(-c3ccc(C)cc3)ccc2S(=O)(=O)N([C@@H](C)CO)C[C@H]1C | -1.82% (inactive) |
| C=CCn1c(SCc2ccccc2)nc2c1c(=O)[nH]c(=O)n2C | 8.86% (inactive) |
| CN(C)c1ccc(/C=C2\NC(=S)N(Cc3ccccc3)C2=O)cc1 | 42.2% (active) |
| C/C=C/c1ccc([C@H]2[C@@H](CO)N(C(C)=O)[C@H]2CN(C)S(C)(=O)=O)cc1 | -4.53% (inactive) |
| Fc1ccc2cnc(-c3ccccc3)cc2c1 | 58.8% (active) |
| CCC(=O)N1C[C@H](C)[C@H](OC)CN(C)C(=O)c2ccc(NC(=O)c3cnccn3)cc2OC[C@@H]1C | -10.3% (inactive) |
| C[C@H](NC(=O)C[C@@H]1CC[C@@H]2[C@H](COC[C@@H](O)CN2C(=O)Nc2cc(Cl)cc(Cl)c2)O1)c1ccccc1 | -3.61% (inactive) |
| CN(c1cccc(NC(=O)Nc2ccc(Cl)cc2)c1)S(C)(=O)=O | 50.6% (active) |
| O=C(Nc1cccc(Cl)c1Cl)c1ccccc1NC(=O)C1CC=CCC1C(=O)O (centres undefined) | 5.49% (inactive) |
| Clc1cccc(Cc2c(-c3cccc(Cl)c3)nc3ccc(Cl)cn23)c1 | 35.2% (inactive) |
| C[C@@H]1CN([C@@H](C)CO)C(=O)Cc2cc(NC(=O)C3CCCCC3)ccc2O[C@H]1CN(C)C(=O)Nc1ccccc1 | 0.449% (inactive) |
| CCc1ccccc1OCC(=O)Nc1nnc(C2CC2)s1 | 1.33% (inactive) |
| C[C@H](CO)N1C[C@H](C)[C@H](CN(C)C(=O)c2cnccn2)Oc2cc(C3=CCCC3)ccc2S1(=O)=O | 4.52% (inactive) |

| Structure (SMILES) | reporter increase |
| --- | --- |
| COc1cc(OC)cc(-c2cc3ccc(F)cc3cn2)c1 | 58.7% (active) |
| CCc1cccc(C)c1NC(=O)COC(=O)CC1CCCC1 | 2.51% (inactive) |
| O=C(CSCc1ccc(Cl)cc1)N1CCN(Cc2ccc3c(c2)OCO3)CC1 | -7.9% (inactive) |
| O=C(Nc1ccon1)c1nc[nH]c1C(=O)NCc1ccccc1 | -6.72% (inactive) |
| O=C(COC(=O)c1ccc(F)cc1)NCCCc1ccccc1 | -1.61% (inactive) |
| CCN(CC)C(=O)C1=C(C)N(Cc2ccc(OC)cc2)C(=O)C(CC(=O)NCc2ccco2)C1 (centres undefined) | -3.89% (inactive) |
| O=C(C[C@H]1CC[C@@H](NC(=O)Cc2ccccn2)[C@H](CO)O1)NCCc1ccccc1 | 3.63% (inactive) |
| Cn1c(CCN2CCCC2)nc2cc(NS(=O)(=O)c3ccccc3)ccc21 | 1.19% (inactive) |
| CC(C)C(=O)Nc1ccc2c(c1)oc1ccccc12 | 60.1% (active) |
| O=C(C[C@@H]1C[C@@H]2c3cc(NC(=O)C4CCOCC4)ccc3O[C@@H]2[C@H](CO)O1)NCc1ccncc1 | -0.887% (inactive) |
| Cc1cc(NC(=O)COc2ccc(Cl)cc2Cl)n(CCC#N)n1 | 97.9% (active) |
| COc1ccc(NC(=O)Nc2ccc3c(c2)C(=O)N([C@H](C)CO)C[C@@H](C)[C@H](CN(C)C(=O)Cc2ccccc2)OCCCC[C@H](C)O3)cc1 | 15.2% (inactive) |
| Cc1csc(NC(=O)C2CCN(S(=O)(=O)c3ccccc3)CC2)n1 | -5.46% (inactive) |
| CCOC(OCC)c1ccc(/C=C\c2nccc(N)n2)cc1 | 46.6% (active) |
| CCOC(=O)c1c(C)[nH]c(C(=O)OCC(=O)N2CCCC2=O)c1C | 47% (active) |
| C[C@@H]1CCCCO[C@H](CN(C)C(=O)CCCN(C)C)[C@H](C)CN([C@@H](C)CO)C(=O)c2cc(NS(=O)(=O)c3ccc(Cl)cc3)ccc2O1 | 2.25% (inactive) |
| C[C@@H]1CCCCO[C@H](CN(C)S(=O)(=O)c2cccs2)[C@H](C)CN([C@@H](C)CO)C(=O)c2cc(NC(=O)Nc3ccc4c(c3)OCO4)ccc2O1 | 3.42% (inactive) |
| O=C(C[C@H]1CC[C@@H](NC(=O)c2ccncc2)[C@@H](CO)O1)Nc1ccccc1 | -0.301% (inactive) |
| CCc1ccc(NC(=O)C(=O)NNC(=O)c2cccs2)cc1 | 12.8% (inactive) |
| O=C(NC(=S)Nc1ncccn1)c1ccccc1Br | 44.5% (active) |
| CCCNC(=O)[C@@H]1[C@@H](CO)[C@@H]2Cn3c(ccc(/C=C/c4ccccc4)c3=O)[C@H]1N2CCC | -5.3% (inactive) |
| COCCNC(=O)C[C@H]1CC[C@@H]2[C@@H](COc3ccc(NC(=O)C4CCOCC4)cc3C(=O)N2C)O1 | 0.774% (inactive) |
| O=C(Nc1cccnc1Cl)c1cc(-c2ccccc2O)on1 | 65% (active) |
| O=C(c1cc(COc2cccc(C(F)(F)F)c2)on1)N1CCSCC1 | -2.92% (inactive) |
| O=C(Cc1ccccc1)N1C[C@@H]2[C@H](c3ccccc31)[C@@H](CO)N2C(=O)Nc1ccc(F)cc1 | -2.51% (inactive) |
| O=C(C1CCC1)N1C[C@@H]2[C@H](c3ccccc31)[C@H](CO)N2C(=O)c1ccccc1 | -1.2% (inactive) |
| COc1ccc(-c2cc3ncccc3cn2)cc1 | 10.9% (inactive) |

| Structure (SMILES) | reporter increase |
| --- | --- |
| CC(C)(C)C1CCC(=NNC(=O)c2cc(-c3ccccc3)n[nH]2)CC1 (centres undefined) | -0.812% (inactive) |
| C[C@H]1CN([C@@H](C)CO)C(=O)c2cc(N(C)C)ccc2O[C@@H]1CN(C)C(=O)Nc1ccc2c(c1)OCO2 | 0.253% (inactive) |
| O=C(NCCC1CCCCN1S(=O)(=O)c1ccccc1)C(=O)NCC1CCCO1 (centres undefined) | -3.85% (inactive) |
| CCc1ccc(C(=O)COC(=O)c2ccco2)cc1 | 13.9% (inactive) |
| C[C@@H]1CN([C@H](C)CO)C(=O)c2c(c3ccccc3n2C)-c2ccccc2CO[C@H]1CN(C)C(=O)c1ccncc1 | 1.87% (inactive) |
| O=c1cc(CCl)nc2scc(-c3ccccc3)n12 | -3.84% (inactive) |
| O=C(Cc1ccc(Cl)cc1)c1ccccc1 | 61.9% (active) |
| COc1ccc(CN(C)C[C@H]2OCCCC[C@H](C)Oc3ccc(NC(=O)NC4CCCCC4)cc3C(=O)N([C@@H](C)CO)C[C@@H]2C)cc1 | 2.7% (inactive) |
| C[C@@H](NC(=O)[C@@H]1[C@@H](CO)[C@@H]2Cn3c(ccc(C4=CCCCC4)c3=O)[C@@H]2N1C)c1ccccc1 | 1.48% (inactive) |
| O=C(COC(=O)c1ccc(O)cc1O)NC(=O)c1ccccc1 | -3.35% (inactive) |
| CCC(=O)Nc1ccc2c(c1)OC[C@@H](C)N(Cc1ccccc1OC)C[C@H](C)[C@H](OC)CN(C)C2=O | -1.32% (inactive) |
| C[C@@H]1CCCCO[C@H](CN(C)C)[C@H](C)CN([C@@H](C)CO)C(=O)c2cc(NS(=O)(=O)c3ccccc3)ccc2O1 | -0.305% (inactive) |
| O=C(C[C@@H]1CC[C@H](NC(=O)Nc2cc(F)ccc2F)[C@H](CO)O1)NCc1ccncn1 | 4.9% (inactive) |
| COc1cccc(NC(=O)COc2cccnc2[N+](=O)[O-])c1 | 20% (inactive) |
| O=C(OCCN1C(=O)c2ccccc2C1=O)Oc1ccccc1 | -11.2% (inactive) |
| C[C@H](CO)N1C[C@H](C)[C@@H](CN(C)C(=O)Nc2ccc3c(c2)OCO3)Oc2ccc(NS(=O)(=O)c3ccc(Cl)cc3)cc2CC1=O | -3.55% (inactive) |
| CCCNC(=O)C[C@@H]1CC[C@H]2[C@H](COc3ccc(NS(=O)(=O)c4ccccc4C)cc3C(=O)N2C)O1 | 0.502% (inactive) |
| CN1c2ccc(C#Cc3ccccc3F)cc2[C@@H]2[C@@H](CCN2C(=O)Cc2cccnc2)[C@H]1CO | 1.33% (inactive) |
| COc1cccc(-c2ccc3c(c2)O[C@@H](CN(C)Cc2ccncc2)[C@H](C)CN([C@H](C)CO)S3(=O)=O)c1 | 0.833% (inactive) |
| COc1cc(-c2nnc(NC(=O)C3=COCCO3)o2)cc(OC)c1OC | -0.666% (inactive) |
| COCC(=O)N1C[C@@H]2[C@H](c3ccccc31)[C@@H](CO)N2C(=O)C1CC1 | -6.95% (inactive) |
| Brc1ccccc1/C=N/Nc1nc2ccccc2o1 | 66.2% (active) |
| COCC#Cc1cnc2c(c1)C(=O)N([C@H](C)CO)C[C@H](C)[C@H](CN(C)C(=O)Nc1cc(F)ccc1F)O2 | -0.321% (inactive) |
| COc1ccc(C(=O)NC2=NCCS2)c(OC)c1 | -5.27% (inactive) |
| COc1ccccc1OCCCC(=O)Nc1ccc2c(c1)OCCO2 | 4.46% (inactive) |
